From PubChem BioAssay AID602250 (The Scripps Research Institute Molecular Screening Center, 2012) come the findings set out here.

Hit rate of the full screen: of about 360,000 compounds, about 2,200 (0.61%) were called active.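 How the source made its calls: active means inhibition above a per-plate cutoff, the plate's mean sample inhibition plus 3 SD (cut at about 24% in these data); inactive means the rest.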 This excerpt belongs to a sample that is enriched for actives.

By inhibition is commonly meant the drop in the measured response relative to a control, in per cent.

The nature of the experiment: calcium signal blockers in parental CHO-K1 cells – cell-based, Fluo-8 calcium fluorescence, full deck, 1536-well, counter-screen for M1 antagonist project, primary screen (AID 602250).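 Further: 0% = DMSO plus EC80 ATP and 100% = DMSO alone without ATP.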 The conditions noted are these: ATP-induced calcium, Fluo-8 fluorescence, at 3 µM, hits give high values. In general terms: Counterscreens check selectivity or assay interference.
With `CCC(=O)OC(Cc1ccccc1)(c1ccccc1)C(C)CN(C)C` (stereo not given), the inhibition is 25.3% (active).

Turning to `CN1CCN(Cc2ccc(OC(F)(F)F)cc2)CC1`, the inhibition is -3.91% (inactive). Next, `OC1/C(=C/c2ccc(C(F)(F)F)cc2)N2CCC1CC2` (stereo not given): -10.6% (inactive); `CN(C)CC1Oc2ccccc2OC1(O)c1ccccc1` (stereo not given): -2.02% (inactive). As for `CN(C)S(=O)(=O)c1cc(C(=O)N2CCC(C(=O)O)(c3ccccc3)CC2)ccc1Cl`, the inhibition was -5.53% (inactive).
